# The other results are listed elsewhere or left out. A number with no mark means an inactive call. No stated cut-off is given here; in the data, active means activation above about 21%; inactive means the rest.
# Molecular target: Sphingosine 1-phosphate receptor 1 (Homo sapiens) (UniProt P21453)
# Experiment: activation of human S1P1 receptor – cell-based, counter-screen for S1P4 agonist project (AID 1563);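 further: 0% = vehicle wells and 100% = reference agonist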
# Conditions: S1P1 agonist cell-based assay, at 4.98 µM, stronger effect = higher value
# Sphingosine 1-phosphate receptor 1 (Homo sapiens), sequence (P21453 whole entry, looked up): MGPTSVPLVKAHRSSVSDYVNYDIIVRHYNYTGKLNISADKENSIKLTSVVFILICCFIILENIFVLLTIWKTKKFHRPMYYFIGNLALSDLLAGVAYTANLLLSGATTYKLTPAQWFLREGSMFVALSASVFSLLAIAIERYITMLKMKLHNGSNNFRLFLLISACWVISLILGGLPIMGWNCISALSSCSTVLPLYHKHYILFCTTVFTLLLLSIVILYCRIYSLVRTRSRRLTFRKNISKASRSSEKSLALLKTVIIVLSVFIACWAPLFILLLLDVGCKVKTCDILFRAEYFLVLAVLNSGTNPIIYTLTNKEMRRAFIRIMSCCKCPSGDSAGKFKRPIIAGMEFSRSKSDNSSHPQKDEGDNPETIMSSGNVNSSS
row,SMILES,activation [%]
1,COC(=O)[C@@H]1CC[C@H](C)[C@@H](c2ccc(C)cc2)N1C(=O)c1ccc(/C=N/O[C@H](C)c2cn([C@@H]3COC[C@H]3O)nn2)cc1,-3.45
2,CCCCCNC(=O)c1cccnc1SCC(=O)Nc1ccccc1OC,1.32
3,O=[N+]([O-])c1cccc(Nc2c3ccccc3nc3ccccc23)c1,11.6
4,Cc1ccc(NC(=O)Nc2ccccc2)c(Br)c1,5.03
5,CC(=O)Nc1ccc(SCC(=O)Nc2ccccc2Oc2ccccc2)cc1,-3.81
6,COC(=O)CNC(=O)C(CCSC)NC(C)=O (stereo not given),-8.17
7,COc1ccc(-n2c(C)cc(C(=O)CN3C(=O)NC4(CCc5ccccc54)C3=O)c2C)cc1 (stereo not given),1.51
8,CC(Oc1ccc(Br)cc1Br)C(=O)NC1CCCC1 (stereo not given),-6.64
9,CC(C)C(c1nnnn1C(C)(C)C)N1CCN(Cc2cccnc2)CC1 (stereo not given),-9.51
10,COc1ccc(C2CC(c3cccs3)=NN2c2ccc(F)cc2)cc1OC (stereo not given),16.6
11,CC(=O)Nc1ccccc1NC(=O)c1cc(C)cc(C)c1,-9.63
12,CC1CCCC(NC(=O)COC(=O)[C@@H]2CC(O)CN2S(=O)(=O)c2ccc3c(c2)OCCO3)C1C (stereo not given in full),-5.42
13,O=C(COC(=O)c1cc([N+](=O)[O-])ccc1NCc1ccccc1)NC1CCCCC1,-7.16
14,CNC(=O)c1[nH]cnc1C(=O)N[C@@H](CC(C)C)C(=O)OCc1ccccc1,11.4
15,Cc1cc(C)nc(N(C#N)CC(=O)Nc2ccccc2)n1,0.75

# — PubChem BioAssay AID1563 (The Scripps Research Institute Molecular Screening Center, 2009)
